# Data: article PMC7862700, “An all-to-all approach to the identification of sequence-specific readers for epigenetic DNA modifications on cytosine”
# Key:
# Assay in all cases: DAPPL (digital affinity profiling via proximity ligation, sequencing); 10 mM Tris-HCl pH 7.5, 50 mM NaCl, 1 mM DTT, 4% glycerol, room temperature, 30 min; GST-TFs on glutathione beads, 16-mer random dsDNA library, 0.1% formaldehyde crosslink after washing; high values mean tight binding
# FLI1 = molecular target: T1, FLI1 (Homo sapiens, UniProt Q01543 1-452); settings: protein: recombinant; tags: N-terminal GST; dsDNA, one strand shown
# T1 sequence: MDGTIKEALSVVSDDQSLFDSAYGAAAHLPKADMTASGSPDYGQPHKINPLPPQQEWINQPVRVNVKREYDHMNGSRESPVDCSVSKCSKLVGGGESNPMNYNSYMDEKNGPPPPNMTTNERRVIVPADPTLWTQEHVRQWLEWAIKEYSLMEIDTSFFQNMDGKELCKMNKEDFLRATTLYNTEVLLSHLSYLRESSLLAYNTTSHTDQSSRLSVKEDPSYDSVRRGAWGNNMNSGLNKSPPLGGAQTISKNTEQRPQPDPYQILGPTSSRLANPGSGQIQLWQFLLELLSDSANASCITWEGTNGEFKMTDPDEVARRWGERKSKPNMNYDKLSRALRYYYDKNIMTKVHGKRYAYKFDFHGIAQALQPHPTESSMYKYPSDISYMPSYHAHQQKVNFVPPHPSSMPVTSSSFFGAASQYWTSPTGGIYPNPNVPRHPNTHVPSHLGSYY
# Outline: (§1)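 Each value of binding signal is a hexamer's read frequency for a factor divided by the same hexamer's frequency in the tag-only sample. Barcoded, bead-captured GST fusions of human transcription factors made in yeast were pooled with that sample and incubated with 200 nmole of a random double-stranded 16-mer DNA library in Tris/NaCl/DTT/glycerol buffer at room temperature for 30 min. Washing, 0.1% formaldehyde crosslinking, proximity ligation, PCR and Illumina NextSeq500 sequencing followed.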
# ELK1 = molecular target: T2, ELK1 (Homo sapiens, UniProt P19419 1-428); settings: protein: recombinant; tags: N-terminal GST; dsDNA, one strand shown
# T2 sequence: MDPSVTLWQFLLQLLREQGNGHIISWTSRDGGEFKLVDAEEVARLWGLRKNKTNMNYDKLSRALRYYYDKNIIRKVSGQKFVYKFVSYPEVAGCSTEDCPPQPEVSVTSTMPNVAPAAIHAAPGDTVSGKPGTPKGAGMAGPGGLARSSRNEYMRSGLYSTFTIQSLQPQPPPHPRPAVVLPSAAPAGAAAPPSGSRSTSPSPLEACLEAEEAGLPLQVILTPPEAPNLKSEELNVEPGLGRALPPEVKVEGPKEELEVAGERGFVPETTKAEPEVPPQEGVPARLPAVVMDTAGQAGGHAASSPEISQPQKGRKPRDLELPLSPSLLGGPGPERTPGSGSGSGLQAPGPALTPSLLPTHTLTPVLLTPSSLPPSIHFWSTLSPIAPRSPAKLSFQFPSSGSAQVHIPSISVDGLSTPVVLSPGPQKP
# Outline: as §1
# GABPA = molecular target: T3, GABPA (Homo sapiens, UniProt Q06546 1-454); settings: protein: recombinant; tags: N-terminal GST; dsDNA, one strand shown
# T3 sequence: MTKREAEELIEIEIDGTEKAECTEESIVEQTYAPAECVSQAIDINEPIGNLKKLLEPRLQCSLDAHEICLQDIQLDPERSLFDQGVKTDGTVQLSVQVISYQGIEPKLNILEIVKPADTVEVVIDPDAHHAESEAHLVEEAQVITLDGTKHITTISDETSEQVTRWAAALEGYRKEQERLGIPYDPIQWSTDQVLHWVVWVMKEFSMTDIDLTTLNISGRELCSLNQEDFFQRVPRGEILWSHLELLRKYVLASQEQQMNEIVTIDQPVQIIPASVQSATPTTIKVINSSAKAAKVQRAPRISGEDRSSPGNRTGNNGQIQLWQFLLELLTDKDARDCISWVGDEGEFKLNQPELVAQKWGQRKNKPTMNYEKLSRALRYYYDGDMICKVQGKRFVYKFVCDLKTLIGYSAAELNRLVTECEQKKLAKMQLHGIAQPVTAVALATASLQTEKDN
# Outline: as §1
# ELF1 = ELF1 (Homo sapiens, UniProt P32519 1-619); settings: protein: recombinant; tags: N-terminal GST; dsDNA, one strand shown
# Outline: as §1
# EHF = molecular target: T4, EHF (Homo sapiens, UniProt Q9NZC4 1-300); settings: protein: recombinant; tags: N-terminal GST; dsDNA, one strand shown
# T4 sequence: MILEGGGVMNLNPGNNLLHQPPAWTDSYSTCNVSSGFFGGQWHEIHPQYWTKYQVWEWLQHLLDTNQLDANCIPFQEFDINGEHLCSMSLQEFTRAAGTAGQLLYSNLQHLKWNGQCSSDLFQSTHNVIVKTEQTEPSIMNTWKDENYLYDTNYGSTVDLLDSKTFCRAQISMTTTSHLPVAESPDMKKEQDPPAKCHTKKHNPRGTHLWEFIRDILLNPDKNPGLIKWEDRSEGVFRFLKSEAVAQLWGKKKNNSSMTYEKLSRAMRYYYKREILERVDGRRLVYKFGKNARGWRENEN
# Outline: as §1
# SPI1 = SPI1 (Homo sapiens, UniProt P17947 1-270); settings: protein: recombinant; tags: N-terminal GST; dsDNA, one strand shown
# Outline: as §1
# SPIB = SPIB (Homo sapiens, UniProt Q01892 1-262); settings: protein: recombinant; tags: N-terminal GST; dsDNA, one strand shown
# Outline: as §1
# ELK3 = molecular target: T5, ELK3 (Homo sapiens, UniProt P41970 1-407); settings: protein: recombinant; tags: N-terminal GST; dsDNA, one strand shown
# T5 sequence: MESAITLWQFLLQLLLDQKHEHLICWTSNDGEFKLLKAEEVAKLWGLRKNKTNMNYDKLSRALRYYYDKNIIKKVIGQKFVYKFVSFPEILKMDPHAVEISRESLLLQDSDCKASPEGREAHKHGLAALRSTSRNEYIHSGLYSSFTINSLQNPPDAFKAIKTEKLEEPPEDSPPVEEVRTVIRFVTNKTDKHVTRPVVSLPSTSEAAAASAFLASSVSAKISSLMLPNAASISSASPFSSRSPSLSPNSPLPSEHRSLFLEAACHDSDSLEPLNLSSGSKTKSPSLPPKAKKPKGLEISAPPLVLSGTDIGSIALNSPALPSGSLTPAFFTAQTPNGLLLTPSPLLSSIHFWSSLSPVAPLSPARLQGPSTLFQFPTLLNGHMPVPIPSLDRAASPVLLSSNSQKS
# Outline: as §1
# FEV = molecular target: T6, FEV (Homo sapiens, UniProt Q99581 1-238); settings: protein: recombinant; tags: N-terminal GST; dsDNA, one strand shown
# T6 sequence: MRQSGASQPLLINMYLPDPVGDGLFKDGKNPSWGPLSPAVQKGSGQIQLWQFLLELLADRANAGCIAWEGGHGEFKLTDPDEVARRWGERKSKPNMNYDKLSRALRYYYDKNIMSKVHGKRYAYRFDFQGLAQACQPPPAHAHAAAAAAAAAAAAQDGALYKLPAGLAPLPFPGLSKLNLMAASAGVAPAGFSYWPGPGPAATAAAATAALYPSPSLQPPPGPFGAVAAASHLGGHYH
# Outline: as §1
# ETV5 = ETV5 (Homo sapiens, UniProt P41161 1-510); settings: protein: recombinant; tags: N-terminal GST; dsDNA, one strand shown
# Outline: as §1
# HSF1 = HSF1 (Homo sapiens, UniProt Q00613 1-529); settings: protein: recombinant; tags: N-terminal GST; chain copies: 3; dsDNA, one strand shown
# Outline: as §1
# SPIC = molecular target: T7, SPIC (Homo sapiens, UniProt Q8N5J4 1-248); settings: protein: recombinant; tags: N-terminal GST; dsDNA, one strand shown
# T7 sequence: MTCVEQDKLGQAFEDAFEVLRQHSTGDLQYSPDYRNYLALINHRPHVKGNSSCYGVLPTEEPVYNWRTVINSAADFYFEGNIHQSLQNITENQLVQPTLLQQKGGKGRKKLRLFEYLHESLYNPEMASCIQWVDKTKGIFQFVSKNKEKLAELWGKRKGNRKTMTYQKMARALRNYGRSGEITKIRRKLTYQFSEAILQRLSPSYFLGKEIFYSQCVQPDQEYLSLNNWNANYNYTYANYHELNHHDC
# Outline: as §1
# ELF4 = ELF4 (Homo sapiens, UniProt Q99607 1-663); settings: protein: recombinant; tags: N-terminal GST; dsDNA, one strand shown
# Outline: as §1
# ELK4 = molecular target: T8, ELK4 (Homo sapiens, UniProt P28324-2 1-405); settings: protein: recombinant; tags: N-terminal GST; dsDNA, one strand shown
# T8 sequence: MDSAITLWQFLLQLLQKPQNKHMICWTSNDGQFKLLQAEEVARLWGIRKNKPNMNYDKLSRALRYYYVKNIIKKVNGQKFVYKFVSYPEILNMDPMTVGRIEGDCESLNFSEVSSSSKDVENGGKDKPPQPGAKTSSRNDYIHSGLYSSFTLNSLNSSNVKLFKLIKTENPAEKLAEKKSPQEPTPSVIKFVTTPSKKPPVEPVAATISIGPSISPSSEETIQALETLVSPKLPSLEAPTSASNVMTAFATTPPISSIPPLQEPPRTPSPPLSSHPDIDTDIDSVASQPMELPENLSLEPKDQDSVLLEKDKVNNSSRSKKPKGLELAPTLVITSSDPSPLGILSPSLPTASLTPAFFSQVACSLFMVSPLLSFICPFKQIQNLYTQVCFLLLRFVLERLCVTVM
# Outline: as §1
# ETV2 = molecular target: T9, ETV2 (Homo sapiens, UniProt O00321 1-342); settings: protein: recombinant; tags: N-terminal GST; dsDNA, one strand shown
# T9 sequence: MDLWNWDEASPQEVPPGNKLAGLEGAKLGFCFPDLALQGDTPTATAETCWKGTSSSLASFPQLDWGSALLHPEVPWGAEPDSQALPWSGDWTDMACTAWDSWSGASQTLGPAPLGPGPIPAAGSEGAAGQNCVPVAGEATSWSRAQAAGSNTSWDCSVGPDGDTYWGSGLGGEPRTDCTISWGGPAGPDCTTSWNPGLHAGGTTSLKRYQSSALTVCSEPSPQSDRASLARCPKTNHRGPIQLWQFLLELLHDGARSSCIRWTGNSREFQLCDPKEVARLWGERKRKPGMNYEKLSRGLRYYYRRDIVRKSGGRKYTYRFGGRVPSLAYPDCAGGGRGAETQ
# Outline: as §1
# ELF3 = molecular target: T10, ELF3 (Homo sapiens, UniProt P78545 1-371); settings: protein: recombinant; tags: N-terminal GST; dsDNA, one strand shown
# T10 sequence: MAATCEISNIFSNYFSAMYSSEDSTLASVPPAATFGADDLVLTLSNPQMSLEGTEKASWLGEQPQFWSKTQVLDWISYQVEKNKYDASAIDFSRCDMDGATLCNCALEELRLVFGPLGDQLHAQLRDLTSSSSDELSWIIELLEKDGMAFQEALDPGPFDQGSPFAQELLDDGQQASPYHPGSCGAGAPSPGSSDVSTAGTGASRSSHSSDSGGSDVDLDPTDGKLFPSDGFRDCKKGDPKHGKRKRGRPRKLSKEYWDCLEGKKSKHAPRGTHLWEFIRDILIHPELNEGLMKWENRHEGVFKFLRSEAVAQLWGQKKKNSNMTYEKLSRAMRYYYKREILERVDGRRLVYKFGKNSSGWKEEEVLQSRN
# Outline: as §1
# CRX = CRX (Homo sapiens, UniProt O43186 1-299); settings: protein: recombinant; tags: N-terminal GST; dsDNA, one strand shown
# Outline: as §1
# ETV1 = ETV1 (Homo sapiens, UniProt P50549 1-477); settings: protein: recombinant; tags: N-terminal GST; dsDNA, one strand shown
# Outline: as §1
# Sequence of SPIB (Q01892 whole entry): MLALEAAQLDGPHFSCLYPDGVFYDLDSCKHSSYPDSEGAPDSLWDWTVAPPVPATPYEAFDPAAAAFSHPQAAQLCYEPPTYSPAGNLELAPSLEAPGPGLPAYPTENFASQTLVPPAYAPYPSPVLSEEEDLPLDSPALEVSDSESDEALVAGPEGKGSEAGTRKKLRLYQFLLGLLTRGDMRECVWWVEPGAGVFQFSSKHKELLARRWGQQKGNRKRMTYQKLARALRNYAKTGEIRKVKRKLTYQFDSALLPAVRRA
# Sequence of ELF1 (P32519 whole entry): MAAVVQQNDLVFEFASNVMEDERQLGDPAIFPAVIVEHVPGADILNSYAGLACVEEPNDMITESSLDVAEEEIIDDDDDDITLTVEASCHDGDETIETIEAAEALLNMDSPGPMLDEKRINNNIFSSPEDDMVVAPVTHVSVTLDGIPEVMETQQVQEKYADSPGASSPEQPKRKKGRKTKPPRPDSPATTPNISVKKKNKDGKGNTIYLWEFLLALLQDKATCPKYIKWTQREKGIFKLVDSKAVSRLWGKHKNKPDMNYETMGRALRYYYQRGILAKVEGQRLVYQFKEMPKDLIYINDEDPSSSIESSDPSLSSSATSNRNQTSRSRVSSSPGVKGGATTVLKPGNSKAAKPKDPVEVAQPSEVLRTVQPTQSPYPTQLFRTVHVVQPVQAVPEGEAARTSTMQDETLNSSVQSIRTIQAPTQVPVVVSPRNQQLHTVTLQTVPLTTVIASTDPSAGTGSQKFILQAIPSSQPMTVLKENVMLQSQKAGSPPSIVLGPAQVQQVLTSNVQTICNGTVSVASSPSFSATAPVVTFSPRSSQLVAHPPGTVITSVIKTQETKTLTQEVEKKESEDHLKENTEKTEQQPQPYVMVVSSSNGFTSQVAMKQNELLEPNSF
# Sequence of ETV5 (P41161 whole entry): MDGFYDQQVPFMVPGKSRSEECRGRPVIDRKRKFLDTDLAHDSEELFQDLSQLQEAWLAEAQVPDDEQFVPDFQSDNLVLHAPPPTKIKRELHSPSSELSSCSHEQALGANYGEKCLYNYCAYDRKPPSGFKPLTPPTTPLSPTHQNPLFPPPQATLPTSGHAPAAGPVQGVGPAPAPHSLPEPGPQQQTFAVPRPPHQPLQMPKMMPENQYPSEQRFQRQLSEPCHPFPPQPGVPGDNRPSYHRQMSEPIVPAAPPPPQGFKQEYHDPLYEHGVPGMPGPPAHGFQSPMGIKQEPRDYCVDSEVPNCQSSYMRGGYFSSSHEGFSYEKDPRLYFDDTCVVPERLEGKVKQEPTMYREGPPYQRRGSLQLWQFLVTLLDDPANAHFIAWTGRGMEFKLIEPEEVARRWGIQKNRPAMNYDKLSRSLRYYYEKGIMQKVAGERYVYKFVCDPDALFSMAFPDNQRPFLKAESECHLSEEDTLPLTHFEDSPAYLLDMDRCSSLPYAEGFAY
# Sequence of HSF1 (Q00613 whole entry): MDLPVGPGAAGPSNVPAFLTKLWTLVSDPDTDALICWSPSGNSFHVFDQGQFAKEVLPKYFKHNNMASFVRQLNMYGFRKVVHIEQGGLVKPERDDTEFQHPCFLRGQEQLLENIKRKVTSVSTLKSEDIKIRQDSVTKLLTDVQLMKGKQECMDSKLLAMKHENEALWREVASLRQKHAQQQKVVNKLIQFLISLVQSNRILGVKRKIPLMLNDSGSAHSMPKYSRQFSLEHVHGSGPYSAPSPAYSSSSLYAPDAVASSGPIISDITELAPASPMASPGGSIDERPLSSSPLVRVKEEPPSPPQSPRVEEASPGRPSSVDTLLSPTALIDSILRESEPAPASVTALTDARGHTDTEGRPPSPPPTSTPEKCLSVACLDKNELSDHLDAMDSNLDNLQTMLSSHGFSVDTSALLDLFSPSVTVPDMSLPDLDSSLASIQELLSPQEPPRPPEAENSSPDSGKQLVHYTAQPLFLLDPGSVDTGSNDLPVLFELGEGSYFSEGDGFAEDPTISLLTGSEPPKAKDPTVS
# Sequence of ETV1 (P50549 whole entry): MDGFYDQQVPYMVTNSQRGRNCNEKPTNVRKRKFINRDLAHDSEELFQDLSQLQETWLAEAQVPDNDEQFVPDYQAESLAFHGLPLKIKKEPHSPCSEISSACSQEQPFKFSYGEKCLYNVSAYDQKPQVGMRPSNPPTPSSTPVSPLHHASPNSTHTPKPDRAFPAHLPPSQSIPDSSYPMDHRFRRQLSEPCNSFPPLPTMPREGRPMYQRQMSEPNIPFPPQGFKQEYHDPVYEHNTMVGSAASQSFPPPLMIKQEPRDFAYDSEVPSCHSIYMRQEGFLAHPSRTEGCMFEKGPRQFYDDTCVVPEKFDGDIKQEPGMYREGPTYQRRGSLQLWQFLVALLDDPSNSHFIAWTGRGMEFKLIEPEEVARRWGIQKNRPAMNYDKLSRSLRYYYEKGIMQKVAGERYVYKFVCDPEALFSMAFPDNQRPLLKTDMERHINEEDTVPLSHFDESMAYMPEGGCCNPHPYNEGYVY
# Sequence of ELF4 (Q99607 whole entry): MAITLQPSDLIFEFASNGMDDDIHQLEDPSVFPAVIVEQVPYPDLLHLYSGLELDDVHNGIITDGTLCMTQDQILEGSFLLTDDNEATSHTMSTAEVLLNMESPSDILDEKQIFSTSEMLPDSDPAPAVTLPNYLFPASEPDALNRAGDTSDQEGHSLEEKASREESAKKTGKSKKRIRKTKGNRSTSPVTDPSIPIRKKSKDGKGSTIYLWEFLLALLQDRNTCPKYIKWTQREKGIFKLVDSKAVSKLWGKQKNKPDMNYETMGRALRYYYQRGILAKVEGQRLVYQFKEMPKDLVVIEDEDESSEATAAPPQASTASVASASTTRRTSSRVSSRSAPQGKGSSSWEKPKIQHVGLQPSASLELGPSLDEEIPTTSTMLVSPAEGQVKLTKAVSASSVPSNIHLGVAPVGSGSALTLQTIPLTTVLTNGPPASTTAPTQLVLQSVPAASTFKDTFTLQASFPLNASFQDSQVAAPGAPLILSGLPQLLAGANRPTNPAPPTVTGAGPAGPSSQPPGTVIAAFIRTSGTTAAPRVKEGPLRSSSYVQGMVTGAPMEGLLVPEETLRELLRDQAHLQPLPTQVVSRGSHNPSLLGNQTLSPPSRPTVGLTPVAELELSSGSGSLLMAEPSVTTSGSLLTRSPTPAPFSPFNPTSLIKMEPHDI
# Sequence of CRX (O43186 whole entry): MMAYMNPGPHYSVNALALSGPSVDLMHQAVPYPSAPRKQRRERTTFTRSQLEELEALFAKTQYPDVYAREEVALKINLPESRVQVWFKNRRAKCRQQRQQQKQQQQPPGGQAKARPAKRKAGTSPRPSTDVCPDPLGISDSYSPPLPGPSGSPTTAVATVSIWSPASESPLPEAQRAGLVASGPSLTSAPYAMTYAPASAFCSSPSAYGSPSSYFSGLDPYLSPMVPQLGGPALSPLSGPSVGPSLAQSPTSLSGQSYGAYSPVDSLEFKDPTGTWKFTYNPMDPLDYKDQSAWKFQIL
sequence,measurement,setting,value
AAAAGT,binding signal,FLI1,"1.02 fold enrichment (6-mer frequency, TF over GST control)"
same,binding signal,ELK1,"1.1 fold enrichment (6-mer frequency, TF over GST control)"
same,binding signal,GABPA,"1.08 fold enrichment (6-mer frequency, TF over GST control)"
same,binding signal,ELF1,"1.01 fold enrichment (6-mer frequency, TF over GST control)"
same,binding signal,EHF,"1.1 fold enrichment (6-mer frequency, TF over GST control)"
same,binding signal,SPI1,"1.06 fold enrichment (6-mer frequency, TF over GST control)"
same,binding signal,SPIB,"1.12 fold enrichment (6-mer frequency, TF over GST control)"
same,binding signal,ELK3,"1.06 fold enrichment (6-mer frequency, TF over GST control)"
same,binding signal,FEV,"1.04 fold enrichment (6-mer frequency, TF over GST control)"
same,binding signal,ETV5,"1.06 fold enrichment (6-mer frequency, TF over GST control)"
same,binding signal,HSF1,"1.06 fold enrichment (6-mer frequency, TF over GST control)"
same,binding signal,SPIC,"1.1 fold enrichment (6-mer frequency, TF over GST control)"
same,binding signal,ELF4,"1.1 fold enrichment (6-mer frequency, TF over GST control)"
same,binding signal,ELK4,"1.24 fold enrichment (6-mer frequency, TF over GST control)"
same,binding signal,ETV2,"1.03 fold enrichment (6-mer frequency, TF over GST control)"
same,binding signal,ELF3,"1.12 fold enrichment (6-mer frequency, TF over GST control)"
same,binding signal,CRX,"1.09 fold enrichment (6-mer frequency, TF over GST control)"
same,binding signal,ETV1,"1.13 fold enrichment (6-mer frequency, TF over GST control)"
